# Records with an inconclusive call do not appear. The source made the active and inactive calls. The calls were made as follows, unless noted: active = hit-call score of the fitted dose curve at least 0.9, where 1 is the maximum; inactive = score below 0.9.
# Experiments:
# [1] = CCTE_Shafer_MEA_dev_firing_rate_mean: CCTE's Neural Network Formation Assay for Mean Firing Rate, Shafer Lab (AID 2284031);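 as to AC50: curve fitted for loss of firing so AC50 reflects decreased mean firing rate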
# Summary of the method: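 Rat primary cortical neurons were seeded on multielectrode arrays and treated from plating through day 12, with redosing at each feed. Spontaneous spiking was recorded four times; mean firing rate AUC was fitted downward against DMSO.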
# [2] = CCTE_Shafer_MEA_dev_per_burst_spike_percent: CCTE's Neural Network Formation Assay for Percent of Spikes in a Burst, Shafer Lab (AID 2284032);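 as to AC50: fitted as a decrease in burst spike percentage below DMSO baseline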
# Summary of the method: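 Rat primary cortical neurons on 16-electrode MEA wells, dosed from plating day 0 for 12 days with renewal on DIV 5 and 9; spikes-in-bursts percentage averaged over bursting electrodes, collapsed as AUC across days 5, 7, 9, 12; loss direction versus DMSO.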
# [3] = CCTE_Shafer_MEA_dev_active_electrodes_number: CCTE's Neural Network Formation Assay for Number of Active Electrodes, Shafer Lab (AID 2284040; active = hit-call score of the fitted dose curve at least 0.9, where 1 is the maximum;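 as to AC50: potency for loss of active electrodes versus DMSO so lower counts are hits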)
# Summary of the method: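 Primary rat cortical neurons on 16-electrode MEA wells, exposed from day 0 through day 12 with compound renewed at DIV 5 and 9 feeds. Active electrodes (mean firing ≥5 spikes/min) counted at DIV 5, 7, 9, 12; trapezoidal AUC across days, loss-of-signal versus DMSO.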
# [4] = CCTE_Shafer_MEA_dev_burst_rate: CCTE's Neural Network Formation Assay for Burst Rate, Shafer Lab (AID 2284042);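 as to AC50: potency for loss of burst rate below DMSO control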
# Summary of the method: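 Exposure ran continuously over 12 days of network development in rat cortical cultures, with compound refreshed during full media changes on DIV 5 and 9. Single-electrode bursts per recording time, well-mean over active electrodes, trapezoidal AUC across days 5–12, fitted downward relative to DMSO.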
# [5] = CCTE_Shafer_MEA_dev_bursting_electrodes_number: CCTE's Neural Network Formation Assay for Number of Bursting Electrodes, Shafer Lab (AID 2284043; active = hit-call score of the fitted dose curve at least 0.9, where 1 is the maximum;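 as to AC50: potency is for loss of bursting electrodes relative to DMSO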)
# Summary of the method: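 Primary rat cortical neurons were cultured on PEI-coated 48-well MEA plates (16 electrodes/well) and exposed from plating through day 12, with compound renewed at feeds on DIV 5 and 9. Electrodes bursting ≥1 per 2 min were counted on DIV 5, 7, 9, 12; trapezoidal AUC taken.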
# [6] = CCTE_Shafer_MEA_dev_per_burst_interspike_interval: CCTE's Neural Network Formation Assay for Burst Interspike Interval, Shafer Lab (AID 2284044);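 also: mean spike spacing inside bursts as AUC over recordings on days 5 7 9 12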;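 as to AC50: potency for a decrease of within-burst interspike interval below DMSO level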
# Summary of the method: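 Neurons from rat cortex plated onto PEI-coated MEA wells with laminin […] at 1.5 x 10^5 cells/well, then treated from day 0. Media and compound fully replaced on DIV 5 and 9. Extracellular spontaneous firing recorded four times; interspike interval per burst summarised as AUC.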
# [7] = CCTE_Shafer_MEA_dev_burst_duration_mean: CCTE's Neural Network Formation Assay for Mean Burst Duration, Shafer Lab (AID 2284045);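 as to AC50: curve fitted for loss meaning shorter burst duration than DMSO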
# Summary of the method: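 Primary rat cortical neurons on PEI-coated 16-electrode MEA wells, exposed from plating through day 12 with compound renewed at DIV 5 and 9; spontaneous activity recorded days 5, 7, 9, 12. Well-mean burst duration collapsed as trapezoidal AUC, fitted for loss versus DMSO.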
# [8] = CCTE_Shafer_MEA_dev_interburst_interval_mean: CCTE's Neural Network Formation Assay for Mean Interburst Interval, Shafer Lab (AID 2284046);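 also: well-mean interburst interval of bursting electrodes as AUC over four recording days; curve fitted for decrease in interburst interval relative to DMSO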
# Summary of the method: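 Primary rat cortical neurons on PEI-coated 48-well MEA plates (laminin added with cells at plating) (16 electrodes/well), exposed from plating day 0 with renewal at DIV 5 and 9. Mean inter-burst interval averaged over bursting electrodes, AUC across days 5, 7, 9, 12; DMSO baseline.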
# [9] = CCTE_Shafer_MEA_dev_inter_network_spike_interval_mean: CCTE's Neural Network Formation Assay for Mean Inter-network Spike Interval, Shafer Lab (AID 2284047);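 as to AC50: potency for a decrease in mean inter-network spike interval below DMSO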
# Summary of the method: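 Mean time between consecutive network-spike peaks, recorded extracellularly (adaptive spike detection) on DIV 5, 7, 9 and 12, summarized as trapezoidal AUC. Rat cortical cultures on MEAs dosed continuously days 0–12, re-dosed at feeds; loss-of-signal fit relative to DMSO.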
# [10] = CCTE_Shafer_MEA_dev_network_spike_number: CCTE's Neural Network Formation Assay for Number of Network Spikes, Shafer Lab (AID 2284048);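 also: synchronized bursts across electrodes counted on days 5 7 9 12 and integrated as AUC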;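 as to AC50: fit as a loss of signal meaning fewer network spikes than DMSO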
# Summary of the method: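 Primary rat cortical neurons were seeded at 1.5 x 10^5 cells/well on PEI-coated 16-electrode MEA wells with laminin, exposed from plating day 0, compound renewed at DIV 5 and 9. Network spikes were recorded on days 5, 7, 9, 12 and summarized as trapezoidal AUC versus DMSO.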
# [11] = CCTE_Shafer_MEA_dev_spike_duration_mean: CCTE's Neural Network Formation Assay for Mean Spike Duration, Shafer Lab (AID 2284051);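 also: mean network spike duration pooled as area under curve over DIV 5 to 12 recordings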;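 as to AC50: potency for a decrease in mean network spike duration versus DMSO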
# Summary of the method: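 Spontaneous activity was recorded on days 5, 7, 9 and 12 from rat cortical cultures grown on microelectrode arrays and dosed continuously from day 0, with media and compound renewed after the DIV 5 and 9 recordings. Network-spike duration was collapsed by area under the curve.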
# [12] = CCTE_Shafer_MEA_dev_network_spike_duration_std: CCTE's Neural Network Formation Assay for Standard Deviation of Network Spike Duration, Shafer Lab (AID 2284052);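 also: hits are decreases in network spike duration SD versus DMSO vehicle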
# Summary of the method: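 Network spike duration variability was collapsed across recordings on days 5, 7, 9 and 12 by trapezoidal area-under-curve and fitted downward against DMSO. Cultures were rat cortical neurons on PEI-coated MEA plates, dosed continuously from plating, refed with compound DIV 5/9.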
# [13] = CCTE_Shafer_MEA_dev_per_network_spike_spike_number_mean: CCTE's Neural Network Formation Assay for Mean Number of Spikes in a Network Spike, Shafer Lab (AID 2284053);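 as to AC50: fitted as decrease in spikes per network spike relative to DMSO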
# Summary of the method: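 Mean spike count within each network spike, taken in a 0.05 s window at its peak, was recorded on days 5, 7, 9 and 12 and integrated as trapezoidal area under the curve. Rat cortical cultures on MEA plates received continuous compound from day 0, refreshed at medium changes on DIV 5 and 9.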
# [14] = CCTE_Shafer_MEA_dev_per_network_spike_spike_percent: CCTE's Neural Network Formation Assay for Percent of Spikes in a Network Spike, Shafer Lab (AID 2284054)
# Summary of the method: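 Primary rat cortical neurons on 16-electrode MEA wells (PEI-coated, laminin at plating), exposed from day 0 with renewal at DIV 5 and 9; spikes within 0.05 s of network-spike peaks over total spikes, AUC across days 5, 7, 9, 12.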
# [15] = CCTE_Shafer_MEA_dev_LDH: CCTE's Lactate Dehydrogenase Assay for Cytotoxicity in the Neural Network Formation Assay, Shafer Lab (AID 2284068; active = hit-call score of the fitted dose curve at least 0.9, where 1 is the maximum;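 also: exposure for twelve days from plating with re-dosing on DIV 5 and 9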)
# Summary of the method: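 Primary rat cortical neurons were cultured on PEI-coated MEA plates and exposed from plating through day 12, with compound renewed at medium changes on DIV 5 and 9. LDH activity was read spectrophotometrically; loss of signal versus DMSO indicates reduced viability.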
# [16] = CCTE_Shafer_MEA_dev_mutual_information_norm: CCTE's Neural Network Formation Assay for Mutual Information Normalization, Shafer Lab (AID 2284091);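 as to AC50: mutual information between electrodes summarised as area under curve across four recording days; potency is for a decrease in mutual information relative to DMSO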
# Summary of the method: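 Rat cortical cultures, 48-well MEA, continuous exposure DIV 0–12 with full media/compound change DIV 5 and 9. Readout: inter-electrode mutual information, AxIS adaptive spike detection; AUC across DIV 5/7/9/12 recordings; DMSO baseline, negative fitting direction.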
# [17] = CCTE_Shafer_MEA_dev_correlation_coefficient_mean: CCTE's Neural Network Formation Assay for Mean Correlation Coefficient, Shafer Lab (AID 2284093);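 as to AC50: well mean pairwise spike train correlation integrated as AUC over recording days 5 to 12; potency fitted for loss of correlation relative to DMSO vehicle wells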
# Summary of the method: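 Primary rat cortical neurons on PEI-coated 48-well MEA plates (16 electrodes/well) were exposed from plating day 0 through DIV12, with compound renewed at DIV5 and 9. Pairwise spike correlations were averaged per well; trapezoidal AUC across DIV5, 7, 9, 12.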
# [18] = Tanguay_ZF_120hpf_MUSC: Oregon State University Tanguay Lab 120 Hour Post-fertilization zebrafish Assay for Muscle Malformation (AID 2284401)
# Summary of the method: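 Dechorionated Tropical 5D wild-type zebrafish embryos exposed statically from 6 to 120 hpf at 28C, one per well, in 0.64% DMSO. Muscle malformation scored present/absent by brightfield microscopy at 120 hpf, fitted against DMSO.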
structure (smiles),measurement,setting,value
O.O.O.O.O.[Cd+2].[Cd+2].[Cl-].[Cl-].[Cl-].[Cl-],AC50,[1],227 nM (active)
same,AC50,[2],316 nM (active)
same,AC50,[3],362 nM (active)
same,AC50,[4],188 nM (active)
same,AC50,[5],300 nM (active)
same,AC50,[6],812 nM (active)
same,AC50,[7],375 nM (active)
same,AC50,[8],863 nM (active)
same,AC50,[9],38.4 nM (active)
same,AC50,[10],117 nM (active)
same,AC50,[11],295 nM (active)
same,AC50,[12],181 nM (active)
same,AC50,[13],226 nM (active)
same,AC50,[14],228 nM (active)
same,AC50,[15],499 nM (active)
same,AC50,[16],135 nM (active)
same,AC50,[17],246 nM (active)
OCCCC(F)(F)C(F)(F)C(F)(F)C(F)(F)C(F)(F)C(F)(F)C(F)(F)F,outcome,[18],inactive
C=C(C)C(=O)OCC(F)(F)C(F)(F)C(F)(F)C(F)(F)C(F)(F)C(F)(F)C(F)(F)F,outcome,[18],inactive
C[C@H](N)Cc1ccccc1,outcome,[1],inactive
same,outcome,[2],inactive
same,outcome,[3],inactive
same,outcome,[4],inactive
same,outcome,[5],inactive
same,outcome,[6],inactive
same,outcome,[7],inactive
same,outcome,[8],inactive
same,outcome,[9],inactive
same,outcome,[10],inactive
same,outcome,[11],inactive
same,outcome,[12],inactive
same,outcome,[13],inactive
same,outcome,[14],inactive
same,outcome,[16],inactive
same,outcome,[17],inactive
